Data from ChEMBL document CHEMBL3988442, “University of Dundee, Small-Polar-MMV Screening Library” (2021).

These compounds were tested on Trypanosoma cruzi (assay: Trypanosoma cruzi phosphomannomutase and mannose-1-phosphate guanylyltransferase assay). Settings: 10 µM.
Assay type: functional
Set-up: scale not given: direction of the effect not stated beside the values

SMILES	Percent Effect
COc1cc(CNCCc2nc(C)cs2)cc2c1OCCO2	-1.13%
Cc1ccc(CN(Cc2ccccn2)C2CC(C)(C)NC(C)(C)C2)s1	-3.95%
CCc1ccccc1C(=O)N1CCN(S(C)(=O)=O)[C@@H](C)C1	5.09%
COCCN(Cc1ccc(F)cc1Cl)C(=O)c1ccc(=O)[nH]n1	4.37%
CC(Oc1ccccc1C(F)(F)F)C(=O)NCC(N)=O (stereo not drawn)	4.3%
Cc1cc(-c2cnc(N3CCNC(=O)C3)nc2-c2ccc(C)o2)on1	1.38%
Cc1csc(CNC(=O)NCCc2ccc3c(c2)OCCO3)n1	7.93%
O=C1COC2(CCN(CC3CC3)CC2)CN1c1ccccc1	4.17%
COc1ccc(CCN2CCC(N3CCN(C)C3=O)CC2)cc1	-1.87%
CCOC(=O)c1c(NC(=O)CN2CCN(C(C)=O)CC2)sc2c1CCC2	-0.0974%
CC(C)(C(=O)NCC(N)=O)c1ccccc1F	-3.98%
COc1c(CNCCNC(=O)Cc2ccc(F)cc2)c(C)nn1C	-7.52%
Cc1ccc(C(=O)N2CCO[C@H]3[C@@H](OCc4ccccn4)CC[C@@H]32)o1	-4.44%
CN1N=C(C(=O)NCc2ccc3c(c2)CCCN3C)CCC1=O	4.41%
Cc1ccc(CCC(=O)N(C)CCN2CCOCC2)c(C)c1	-0.487%
c1cnnc(N2CCCC2CNCc2nc3ccccc3o2)c1 (stereo not drawn)	0%
Cc1nc(C(=O)N2CCCC2c2c(C)nn(C)c2C)ccc1C#N (stereo not drawn)	-2.36%
Cc1noc([C@H]2C[C@@H]3CCN(CC4CC4)C[C@H]3O2)n1	-1.48%
CCOCC(=O)N1C[C@@H](NC(C)=O)[C@H](c2ccc(OC)cc2)C1	2.63%
CCN1CC2(CCNCC2)COc2ccccc2S1(=O)=O	-4.91%

SMILES	Percent Effect
O=C(O)C1(Cc2cc(-c3cccc(F)c3)no2)CCOCC1	-3.75%
COc1ccc(C2(NC(=O)CCn3cncn3)CCCCC2)cc1	0.79%
CCC(CNC(=O)Nc1cnn(CC)c1)N1CCCC1 (stereo not drawn)	-6.33%
CC1CCCCN1CCNC(=O)c1ccn(-c2ccc(F)cc2)n1 (stereo not drawn)	6.51%
CN1CCCC(c2cccc(Cc3ccccc3Cl)n2)C1 (stereo not drawn)	1.38%
COCC1CN(C(=O)CNC(C)=O)Cc2ncnn2C1 (stereo not drawn)	2.65%
CCN(Cc1nc(C(C)C)no1)Cc1cccs1	5.8%
CCc1nc(CN2CCCN(c3nc4ccccc4o3)CC2)no1	-9.14%
CC(NC(=O)Cn1cccn1)c1cccnc1 (stereo not drawn)	8.67%
COCc1ccccc1NC(=O)[C@@H]1CCCN1C(=O)c1ccco1	2.82%
CCc1nnc2n1CCN(CC(=O)Nc1sccc1C#N)C2	-8.68%
COCC1CCN(C(=O)c2cccc(S(=O)(=O)NCC3(C)COC3)c2)C1 (stereo not drawn)	1.07%
CC(C)N1CCC(NCc2cccnc2N(C)Cc2ccccc2)CC1	0.0974%
CCc1cnc(CN(C)C2CCN(CCc3cccs3)C2)o1 (stereo not drawn)	-2.89%
CN(CCn1nc2ccccn2c1=O)CC(=O)N1CCCC1	-6.33%
Cc1ccc(-c2csc(N)c2C#N)cc1	-3.34%
O=C(NCCN1CCOCC1)c1ccc(-n2ccc3ccccc32)s1	1.08%
Cc1cnn(CC2CN(c3ncnc4ccccc34)CCO2)c1 (stereo not drawn)	8.03%
O=S(=O)(Cc1ccccc1)NCc1ccco1	0.68%

These compounds were tested against T1, Arginase-2, mitochondrial (Homo sapiens) (UniProt P78540) (assay: in vitro enzyme assay to detect the production of urea directly proportional to the activity of Arginase II). Settings: 33.3 µM.
T1 sequence (whole entry): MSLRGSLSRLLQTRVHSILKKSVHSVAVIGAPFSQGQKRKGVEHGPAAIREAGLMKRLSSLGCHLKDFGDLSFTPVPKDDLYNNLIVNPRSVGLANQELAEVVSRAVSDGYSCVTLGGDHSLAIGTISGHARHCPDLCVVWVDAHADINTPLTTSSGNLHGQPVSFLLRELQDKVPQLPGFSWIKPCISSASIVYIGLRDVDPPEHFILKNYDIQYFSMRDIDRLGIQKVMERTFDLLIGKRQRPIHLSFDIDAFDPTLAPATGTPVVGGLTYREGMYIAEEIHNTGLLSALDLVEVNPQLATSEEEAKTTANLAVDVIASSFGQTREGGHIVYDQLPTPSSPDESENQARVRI
Assay type: functional
Set-up: scale not given: direction of the effect not stated beside the values

SMILES	Percent Effect
COc1cc(CNCCc2nc(C)cs2)cc2c1OCCO2	-3.06%
Cc1ccc(CN(Cc2ccccn2)C2CC(C)(C)NC(C)(C)C2)s1	-0.232%
CCc1ccccc1C(=O)N1CCN(S(C)(=O)=O)[C@@H](C)C1	3.18%
COCCN(Cc1ccc(F)cc1Cl)C(=O)c1ccc(=O)[nH]n1	6.18%
CC(Oc1ccccc1C(F)(F)F)C(=O)NCC(N)=O (stereo not drawn)	-1.67%
Cc1cc(-c2cnc(N3CCNC(=O)C3)nc2-c2ccc(C)o2)on1	-6.76%
Cc1csc(CNC(=O)NCCc2ccc3c(c2)OCCO3)n1	-3.58%
O=C1COC2(CCN(CC3CC3)CC2)CN1c1ccccc1	-2%
COc1ccc(CCN2CCC(N3CCN(C)C3=O)CC2)cc1	-4.98%
CCOC(=O)c1c(NC(=O)CN2CCN(C(C)=O)CC2)sc2c1CCC2	-1.18%
CC(C)(C(=O)NCC(N)=O)c1ccccc1F	-17.7%
COc1c(CNCCNC(=O)Cc2ccc(F)cc2)c(C)nn1C	-4.99%
Cc1ccc(C(=O)N2CCO[C@H]3[C@@H](OCc4ccccn4)CC[C@@H]32)o1	11%
CN1N=C(C(=O)NCc2ccc3c(c2)CCCN3C)CCC1=O	0.215%
Cc1ccc(CCC(=O)N(C)CCN2CCOCC2)c(C)c1	-7.1%
c1cnnc(N2CCCC2CNCc2nc3ccccc3o2)c1 (stereo not drawn)	-3.19%
Cc1nc(C(=O)N2CCCC2c2c(C)nn(C)c2C)ccc1C#N (stereo not drawn)	1.07%
Cc1noc([C@H]2C[C@@H]3CCN(CC4CC4)C[C@H]3O2)n1	-0.645%
CCOCC(=O)N1C[C@@H](NC(C)=O)[C@H](c2ccc(OC)cc2)C1	18.8%
CCN1CC2(CCNCC2)COc2ccccc2S1(=O)=O	-18.1%

SMILES	Percent Effect
O=C(O)C1(Cc2cc(-c3cccc(F)c3)no2)CCOCC1	-3.02%
COc1ccc(C2(NC(=O)CCn3cncn3)CCCCC2)cc1	1.62%
CCC(CNC(=O)Nc1cnn(CC)c1)N1CCCC1 (stereo not drawn)	3.04%
CC1CCCCN1CCNC(=O)c1ccn(-c2ccc(F)cc2)n1 (stereo not drawn)	-16%
CN1CCCC(c2cccc(Cc3ccccc3Cl)n2)C1 (stereo not drawn)	-3.48%
COCC1CN(C(=O)CNC(C)=O)Cc2ncnn2C1 (stereo not drawn)	2.76%
CCN(Cc1nc(C(C)C)no1)Cc1cccs1	1.38%
CCc1nc(CN2CCCN(c3nc4ccccc4o3)CC2)no1	-13.8%
CC(NC(=O)Cn1cccn1)c1cccnc1 (stereo not drawn)	6.25%
COCc1ccccc1NC(=O)[C@@H]1CCCN1C(=O)c1ccco1	6.62%
CCc1nnc2n1CCN(CC(=O)Nc1sccc1C#N)C2	5.4%
COCC1CCN(C(=O)c2cccc(S(=O)(=O)NCC3(C)COC3)c2)C1 (stereo not drawn)	3.23%
CC(C)N1CCC(NCc2cccnc2N(C)Cc2ccccc2)CC1	1.04%
CCc1cnc(CN(C)C2CCN(CCc3cccs3)C2)o1 (stereo not drawn)	-5.4%
CN(CCn1nc2ccccn2c1=O)CC(=O)N1CCCC1	3.55%
Cc1ccc(-c2csc(N)c2C#N)cc1	-4.05%
O=C(NCCN1CCOCC1)c1ccc(-n2ccc3ccccc32)s1	-3.23%
Cc1cnn(CC2CN(c3ncnc4ccccc34)CCO2)c1 (stereo not drawn)	-1.14%
O=S(=O)(Cc1ccccc1)NCc1ccco1	0%
